{"source": "PubChem BioAssay AID651644", "about": "(National Center for Advancing Translational Sciences (NCATS), 2012)", "note": "Screen size: about 360,000 compounds; about 750 (0.21%) were called active. Inconclusive results (about 2%) are left out. The full list was thinned out, with actives kept by preference. A number with no mark means an inactive call. Calls come from the whole dose curve; as a rule, active = well fitted falling curve with a large enough effect; inconclusive = small, poorly fitted or top-dose-only effect; inactive = no such curve, though single readings can be large or run the other way. % is set by controls: 0 for no effect and ±100 for the full control effect; potency is the fitted concentration of half-maximal effect."}
{"test": "qHTS Assay for Inhibitors of the HIV-1 protein Vpr; note: nearly all actives have a fitted effect of over 50% in size", "conditions": "S. pombe RE007 Vpr strain, BacTiter-Glo ATP luminescence, 24 h; series mostly up to 92.2 µM; activity change, negative = less growth: at the top concentration", "procedure,_shortened": "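Fission yeast strain RE007, carrying one chromosomally integrated HIV-1 vpr copy, was seeded at OD 0.01 in PMG+AL medium with 23 nL pinned compound. After 24 h at 30 °C and 99% humidity, viability was read by BacTiter-Glo luminescence.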", "units": {"activity change, negative = less growth": "%"}}
{"smiles": "CCCn1cc(SCC(N)=O)c2ccccc21", "activity change, negative = less growth": -1.74}
{"smiles": "O=C(O)CCCn1cc(NC(=O)COc2cccc(Cl)c2)cn1", "activity change, negative = less growth": 11.7}
{"smiles": "CCN(C(=O)COC(=O)/C=C/c1nc2ccccc2s1)C1CCS(=O)(=O)C1", "note": "(stereo unspecified)", "activity change, negative = less growth": -22.5}
{"smiles": "O=C(Nc1ccccc1F)c1ccc(Cn2cc(Br)cn2)cc1", "activity change, negative = less growth": 4.37}
{"smiles": "Cc1ccc(NC(=O)[C@H](Cc2ccccc2)NC(=O)C2CCNCC2)cc1", "activity change, negative = less growth": 13.7}
{"smiles": "NC(=O)COC(=O)c1sc2cc(F)ccc2c1Cl", "Potency": "25.1 µM (active)"}
{"smiles": "COC(=O)[C@@H]1C[C@@]2(O)[C@H](O)[C@H](O)[C@H](O)C[C@H]2N1Cc1ccc(C)s1", "activity change, negative = less growth": 8.05}
{"smiles": "CCc1noc(C)c1C(=O)OCC(=O)c1ccc(NC(=O)CC(C)C)cc1", "activity change, negative = less growth": -10.5}
{"smiles": "Cc1noc(C)c1S(=O)(=O)N(C)C[C@H]1Oc2ccc(NC(=O)C3CC3)cc2C(=O)N([C@H](C)CO)C[C@@H]1C", "activity change, negative = less growth": 12.5}
{"smiles": "CN(C)C(=O)c1cccc(-c2cnc3sc(NCc4ccc5c(c4)OCO5)nn23)c1", "activity change, negative = less growth": 17.8}
{"smiles": "CCC(Oc1ccccc1C)C(=O)Nc1ccc(S(=O)(=O)Nc2cc(C)on2)cc1", "note": "(stereo unspecified)", "activity change, negative = less growth": -2.84}
{"smiles": "COCCCNC(=O)C1CCN(c2ccc(N3CCOCC3)nn2)CC1", "activity change, negative = less growth": -8.78}
{"smiles": "CCOC(=O)c1c(Cc2ccc(Cl)cc2)c[nH]c1C", "activity change, negative = less growth": -1.99}
{"smiles": "COc1cccc2c1CCC(NC(C)=O)C2=O", "note": "(stereo unspecified)", "activity change, negative = less growth": 8}
{"smiles": "Cc1ccc(S(=O)Cc2ccc(C(=O)N3CCN(C4CCCCC4)CC3)o2)cc1", "note": "(stereo unspecified)", "activity change, negative = less growth": 7.22}
{"smiles": "O=C(Nc1cccc2ccccc12)c1[nH]c(-c2ccccc2)c2c1C(=O)N(C1CC1)C2=O", "activity change, negative = less growth": 8.14}
{"smiles": "O=C(CN1CCc2cc3c(cc2C1)OCCCO3)Nc1ccccc1", "activity change, negative = less growth": 4.55}
{"smiles": "CC1CCN(C(NC(=O)c2ccco2)C(=O)c2ccccc2)CC1", "note": "(stereo unspecified)", "activity change, negative = less growth": 9.19}
{"smiles": "CCSC1(SCC)N=C(N)C2(C#N)C(c3ccccc3)NC(C)=CC12C#N", "note": "(stereo unspecified)", "Potency": "4.47 µM (active)"}
{"smiles": "C[C@H](NC(=O)c1ccccc1Cl)C(=O)OCC(=O)N1CCN(c2ccccc2)CC1", "activity change, negative = less growth": -11.8}
{"smiles": "Cc1ccc(C)c(-n2cc(CN3CCN(C(=O)c4ncn[nH]4)CC3)c(-c3ccccc3)n2)c1", "activity change, negative = less growth": 2.12}
{"smiles": "O=P(c1ccc2c(c1)OCCO2)(N1CCOCC1)N1CCOCC1", "activity change, negative = less growth": -6}
{"smiles": "CC(=O)c1cccc(-n2nnnc2SCC(=O)NNC(=O)C2CCCCC2)c1", "activity change, negative = less growth": 7.04}
{"smiles": "O=C(COc1coc(CN2CCN(c3ccccc3F)CC2)cc1=O)N1CCc2ccccc21", "activity change, negative = less growth": -5.08}
{"smiles": "FC(F)(F)C1CCCN(c2nsc3ccccc23)C1", "note": "(stereo unspecified)", "Potency": "8.91 µM (active)"}
{"smiles": "Cc1cc(C)cc(NC(=O)Cn2cnc3c(nnn3Cc3ccc(F)cc3)c2=O)c1", "activity change, negative = less growth": 18.1}
{"smiles": "CC(=O)Nc1ccc(/C=N/Nc2ccc(C(=O)c3c(C)cc4ccccn34)cc2[N+](=O)[O-])cc1", "activity change, negative = less growth": 5.89}
{"smiles": "CCN(CC)S(=O)(=O)c1ccc(Cl)c(C(=O)NCCN2CCOCC2)c1", "activity change, negative = less growth": -8.37}
{"smiles": "O=C(O)COc1ccc(/C=N/O)cc1Br", "activity change, negative = less growth": 3.56}
{"smiles": "CC[C@]1(C(=O)OC)[C@H]2C(=O)N(C)C(=O)[C@H]2[C@H]2CN(C)C(=NCc3ccccc3)N21", "activity change, negative = less growth": -7.99}
{"smiles": "O=S(=O)(c1ccc2c(c1)OCCO2)N1CCc2ccccc21", "activity change, negative = less growth": 5.48}
{"smiles": "CSCCC(NS(=O)(=O)c1ccc2c(c1)oc(=O)n2C)C(=O)NC1CCCc2ccccc21", "note": "(stereo unspecified)", "activity change, negative = less growth": 5.96}
{"smiles": "CC1(C)Cc2c(sc(NC(=O)C(=O)N3CCOCC3)c2C#N)CO1", "activity change, negative = less growth": -3.12}
{"smiles": "Oc1ccccc1CNc1ncc(Br)cc1Br", "Potency": "35.5 µM (active)"}
{"smiles": "COc1ccc(Br)cc1CNCCc1cccc(Cl)c1", "activity change, negative = less growth": -10.8}
{"smiles": "Cn1c(=O)cc(OCCCC(=O)N2CCN(c3ccccn3)CC2)c2ccccc21", "activity change, negative = less growth": 8.93}
{"smiles": "Cc1ccc2c(Cl)c(C(=O)Nc3nn[nH]n3)sc2c1", "activity change, negative = less growth": 2.79}
{"smiles": "CCC1=C(OC(=O)N(CC)CC)N2C(=O)OC(=NCCc3c[nH]c4ccccc34)[C@]2(C)[C@H]2C1=CC[C@H]1C(=O)N(CC)C(=O)[C@H]12", "activity change, negative = less growth": 5.02}
{"smiles": "CCOc1ccc(C(=O)CCN2CCOCC2)cc1", "Potency": "39.8 µM (active)"}
{"smiles": "CC(Oc1ccc(F)cc1)C(=O)Nc1cc(S(=O)(=O)N2CCOCC2)ccc1N1CCN(C)CC1", "note": "(stereo unspecified)", "activity change, negative = less growth": 12.3}
{"smiles": "CCCCCCCCCCCCn1ccc(=N)cc1", "Potency": "11.2 µM (active)"}
{"smiles": "CCOC(=O)c1sc(C)c2c1NC(C)(c1cccc3ccccc13)NC2=O", "note": "(stereo unspecified)", "activity change, negative = less growth": 29.2}
{"smiles": "Cc1ccc(S(=O)(=O)NCCCn2ccnc2)cc1C(=O)NC(C)C", "activity change, negative = less growth": 11.2}
{"smiles": "COc1ccc(N=Nc2c(-c3ccc(OC)cc3)[nH]oc2=O)cc1", "activity change, negative = less growth": -3.2}
{"smiles": "Cc1c(C(=O)NCCN(C)C)oc2ccc(S(=O)(=O)N3CCCC3)cc12", "activity change, negative = less growth": -6.44}
{"smiles": "CC(NC(=O)Nc1cccc([N+](=O)[O-])c1)c1ccc2c(c1)OCO2", "note": "(stereo unspecified)", "activity change, negative = less growth": 10.8}
